An excerpt weighted towards active compounds, which were near 9% of everything screened.
IMPase cell inh – cell-permeable inhibitors of inositol monophosphatase (IMPase) | P97697 | CHO-M1 cells, IP1 accumulation, HTRF TR-FRET ratio | inhibition (IP1 accumulation), % at 46.1 µM | 120,000 tested, under 10 active; active means well fitted curve in the direction sought with a large enough effect in the signal ratio, not every such curve was filed as active; inconclusive means small, poorly fitted or top-dose-only effect, or a change in a side signal; inactive means no such curve, though single readings can be large or run the other way; the % refers to the signal ratio;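 further: cells stimulated with carbachol in lithium chloride buffer; plate controls were DMSO basal wells for no effect and reference inhibitor wells for full effect; higher means more IMPase inhibition seen as more IP1 and lower FRET ratio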
Target sequence (P97697 whole entry, looked up): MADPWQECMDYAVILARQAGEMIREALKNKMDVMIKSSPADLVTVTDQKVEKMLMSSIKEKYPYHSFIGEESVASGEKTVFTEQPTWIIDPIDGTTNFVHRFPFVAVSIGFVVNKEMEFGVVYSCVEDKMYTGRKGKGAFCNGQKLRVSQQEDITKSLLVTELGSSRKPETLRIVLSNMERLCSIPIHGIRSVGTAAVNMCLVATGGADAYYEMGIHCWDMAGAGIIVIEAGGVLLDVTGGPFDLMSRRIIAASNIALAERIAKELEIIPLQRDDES
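Elevated IP1 in lysates lowers TR-FRET signal (665/620 ratio and 620 channel reported). Cells were CHO-M1, given carbachol (50 uM as added) plus 50mM LiCl, pH 7.4, 30 min, 37C; compounds titrated up to 46 uM; AC50 by Hill equation.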
ALDH1A1 block – ALDH1A1 (human) enzyme inhibition; P00352; actives 7.3% (n = 220,000); Potency, µM (top dose mostly 75.3 µM), without a hit: at the top dose activity, negative = inhibition, most hits filed as inhibitors; Purified ALDH1A1, NADH fluorescence, propionaldehyde substrate;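 further: potency means the concentration at half of the fitted maximal effect; plate controls were no enzyme wells and a reference inhibitor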
HPGD block – HPGD (human) dehydrogenase inhibition; purified HPGD, NADH fluorescence kinetic, PGE2 substrate; Potency, µM, inactives show top-dose activity change, negative = inhibition, hits mostly inhibitors; actives 4.3% (n = 150,000); AID 894; further: potency means the concentration at half of the fitted maximal effect
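20 nM HPGD preincubated 15 min at room temperature with compound in 50 mM Tris-HCl pH 8, 0.01% Tween 20. Started with 1 mM NAD+ and 30 uM prostaglandin E2; NADH fluorescence (360/450 nm) read 5 times over 30-s intervals, last minus first.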
* = called active by the depositor; ? = inconclusive; . = not tested or not shown; [ ] = remark or other dose. Unless noted, the call rests on the fitted dose curve; in most records, active means well fitted inhibition curve with a large enough effect (not every such curve was filed as active); inconclusive means small, poorly fitted or top-dose-only effect, or another doubt; inactive means no such curve, though single readings can be large or run the other way. Unless noted, on the % scale 0 is the no-effect control and ±100 the full control effect.

SMILES | IMPase cell inh | ALDH1A1 block | HPGD block
COC(=O)c1cc(C#N)c(NCc2ccccc2)nc1C | -6 | ? | ?
COc1ccccc1-c1nnc(SC/C(O)=C(\C#N)c2nc3ccccc3[nH]2)n1C1CCCCC1 | . | ? | 35µM*
O=C(NNC(=O)C(c1ccccc1)c1ccccc1)c1cccs1 | 3[1.84 µM] | -7% | -4%
OC(CNCCC(c1ccccc1)c1ccccc1)COc1ccccc1 (stereo not given) | . | 0% | .
CCn1c(SCC(=O)N/N=C/c2cc(OC)c(OC)c(OC)c2)nc2ccccc21 | . | 25µM* | -3%
Cc1ccc(C)c(/C(=N\N=C(N)N)C2CC2)c1 | . | 5%[13.5 µM] | -5%
CC1(C)CC(=O)C=C(NNC(=O)C2CCCCC2)C1 | 5 | 13µM* | 15%
COc1ccc(NC(=O)CSc2ccccn2)cc1OC | 2 | -6% | -17%
Oc1ccc(Cc2nccc3cc(O)c(O)cc23)cc1O | . | -8%[13.5 µM] | -10%
O=C(CSc1n[nH]c(-c2ccncc2)n1)c1ccccc1 | -1[1.84 µM] | -7% | ?
Cc1nc(Cl)sc1C(=O)Nc1ccc(Cl)cc1 | . | -3% | -4%
Cc1nc(SCC(=O)Nc2ccc(Br)cc2)[nH]c(=O)c1Cc1ccccc1 | -8 | . | .
Cc1ccccc1C(=O)Nc1cccc(NC(=S)NC(=O)c2cccs2)c1 | 9 | ? | -8%
Cc1c(C(=O)OC(C)C)sc(N)c1C(=O)OC(C)C | . | ? | 22µM*
CN(C)C(=O)c1ccc(-c2cncnc2N2CCNCC2)cc1 | . | 11% | .
Cc1cc(O)cc(O)c1C(=O)OC1(C)C(=O)C=C2C=C(/C=C/C(=O)O)OC=C2C1=O (stereo not given) | . | ? | -17%
O=C(NCCO)c1ccccc1O | -2 | ? | ?
CCOC(=O)C1=C(C)NC(C)=C(C(=O)OCC)C1c1ccc(C)o1 | . | 7% | .
CCCCN1C(=O)C(O)(CC(=O)c2ccc(C(C)(C)C)cc2)c2ccccc21 (stereo not given) | 5 | . | .
COc1ccc(Cl)cc1-n1c(C)cc(C=O)c1C | 12 | 13µM* | 14µM*
CC1CCN(c2nc3nonc3nc2Nc2ccc(F)cc2)CC1 | . | 1% | .
Cc1ccc(CN(CC(=O)NC2CCCC2)C(=O)CSc2nnc(COc3ccccc3)o2)cc1 | 3 | ? | 28µM*
CCOc1ccc(NS(=O)(=O)c2ccc(C)c(C(=O)O)c2)cc1 | . | 9% | -3%
Cc1nn(-c2ccccc2)c(C)c1C(=O)Nc1ccc(N2CCOCC2)cc1 | . | -5% | .
COCCNC(=O)c1cnn2c1NC(c1ccco1)CC2C(F)(F)F (stereo not given) | 0 | ? | 25µM*
SMILES | IMPase cell inh | ALDH1A1 block | HPGD block
O=C(CCC(=O)c1ccc(Cl)cc1)OCC(=O)c1ccccc1 | -7 | 1% | ?
CCOc1ccccc1NC=C1C(=O)OC(C)(C)OC1=O | 4 | 2.2µM* | -24%
O=C(CO/N=C/c1ccccc1OC(F)F)NCc1cccs1 | . | 8% | 16µM*
O=C(Nc1ccccc1)N1CC2(CCN(C(=O)c3cccc(F)c3)CC2)C1 | . | -7% | -5%
Cn1c(=O)c2c(ncn2CC(=O)N/N=C/C(Cl)=C/c2ccccc2)n(C)c1=O | 2 | ? | -7%
CN(C1CC(C)(C)N(O)C(C)(C)C1)S(=O)(=O)CC12CCC(CC1=O)C2(C)C (stereo not given) | . | -1% | .
Cc1cccc(OCCNc2cc(N3CCN(CCO)CC3)ccc2[N+](=O)[O-])c1 | 3 | -4% | .
CC(C)CCn1c(SCCc2ccccc2)nc2c1c(=O)[nH]c(=O)n2C | -4 | 6.3µM* | ?
CC1CCc2nn(CC(=O)NCCN3CCCCC3C)cc2C1 (stereo not given) | ? | ? | -14%
COc1ccc(S(=O)(=O)Nc2ccccc2C)cc1C(=O)N1CCOCC1 | . | 10µM* | .
O=C1CC(=O)N(CCNc2ncc(C(F)(F)F)cc2Cl)C(=O)N1 | 0 | 7% | -18%
COc1ccc(/C=N/NS(=O)(=O)c2ccccc2)cc1OS(=O)(=O)c1ccc(C)cc1 | 1 | 7.1µM* | -4%
O=C(NC(=S)NCC1CCCO1)c1ccccc1 (stereo not given) | . | 19% | -30%
COc1ccc(CNC(=O)c2cccs2)cc1 | 0 | ? | 14µM*
COc1ccccc1C(=O)NCc1ccc2c(c1)OCO2 | -16 | -1% | 14µM*
CC(C)CC(NC(=O)C(NC(=O)OC(C)(C)C)C(C)C)C(=O)N1CCCC1C(N)=O (stereo not given) | 2 | 7% | 3%
O=C(Nc1cc(Cl)ccn1)C1CCN(S(=O)(=O)c2cccs2)CC1 | 10 | 8.9µM* | -3%

Screening data deposited in PubChem BioAssay by National Center for Advancing Translational Sciences (NCATS).
